Measured values as given in PubChem BioAssay (EPA / NIEHS).
Several values for one entry are separate records, joined by “and”; a condition that tells them apart may be missing. Identical values can stand only once. The source holds several records for some structures; these can differ, active in one and inactive in another. Activity calls are given as the source filed them. Rule for the calls: active = hit-call score of the fitted dose curve at least 0.9, where 1 is the maximum; inactive = score below 0.9.

Columns and labels:
Conditions in all cases: primary human HUVEC with PBMC; actives raise or lower the signal
[1] = read-out: Interleukin-1 alpha (IL1a), IL1A (gene 3552); experiment: BSK_LPS_IL1a: BioMAP Diversity Plus: LPS Assay for Interleukin-1 alpha (IL1a) Biomarker Activity (AID 2283080)
In short: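 HUVEC/PBMC co-culture, LPS system; 24 h after dosing; IL-1a by ELISA; gain or loss of signal fitted bidirectionally vs DMSO baseline.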

[2] = read-out: Monocyte Chemoattractant Protein-1 (MCP1), CCL2 (gene 6347); experiment: BSK_LPS_MCP1: BioMAP Diversity Plus: LPS Assay for Monocyte Chemoattractant Protein-1 (MCP1) Biomarker Activity (AID 2283081);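 for AC50: secreted MCP-1 protein quantified by ELISA in culture supernatant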
In short: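 ELISA read-out of MCP-1 after 24 h chemical dosing of a human umbilical vein endothelial cell/peripheral blood mononuclear cell co-culture stimulated with LPS. Gain or loss of signal fitted relative to DMSO controls.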

[3] = BSK_LPS_PGE2: BioMAP Diversity Plus: LPS Assay for Prostaglandin E2 (PGE2) Biomarker Activity (AID 2283082);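 for AC50: secreted prostaglandin E2 measured by ELISA in LPS-stimulated co-culture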
In short: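 PGE2 release measured by ELISA in an LPS-activated co-culture of human umbilical vein endothelial cells and peripheral blood mononuclear cells, read at 24 h post-dosing. DMSO served as baseline for bidirectional curve fitting.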

[4] = read-out: Macrophage colony-stimulating factor (MCSF), CSF1 (gene 1435); experiment: BSK_LPS_MCSF: BioMAP Diversity Plus: LPS Assay for Macrophage colony-stimulating factor (MCSF) Biomarker Activity (AID 2283083)
In short: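 HUVEC + PBMC co-culture (human primary), 24 h post-dose; M-CSF by ELISA; gain/loss of signal fitted bidirectionally vs DMSO baseline.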

[5] = read-out: Tissue Factor, F3 (gene 2152); experiment: BSK_LPS_TissueFactor: BioMAP Diversity Plus: LPS Assay for Tissue Factor Biomarker Activity (AID 2283084)
In short: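 HUVEC/PBMC co-culture, LPS-activated; CD142 ELISA read 24 h post-dose; bidirectional curve fit vs DMSO negative control.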

[6] = read-out: Tumor necrosis factor (Homo sapiens) (UniProt P01375); experiment: BSK_LPS_TNFa: BioMAP Diversity Plus: LPS Assay for Tumour Necrosis Factor alpha (TNFa) Biomarker Activity (AID 2283085);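 for AC50: TNFa protein level quantified by ELISA in the co-culture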
In short: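 TNFa was quantified by ELISA in LPS-activated co-cultures of human endothelial cells and PBMC, 24 h post-dosing. Both increases and decreases versus DMSO were fitted.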

[7] = read-out: Vascular cell adhesion molecule 1 (VCAM1), VCAM1 (gene 7412); experiment: BSK_LPS_VCAM1: BioMAP Diversity Plus: LPS Assay for Vascular cell adhesion molecule 1 (VCAM1) Biomarker Activity (AID 2283086)
In short: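 VCAM-1 quantified by ELISA in an LPS-activated co-culture of human endothelial cells and peripheral blood mononuclear cells, read 24 h post-treatment. Fitted in both directions versus DMSO; parallel SRB staining flags overt cytotoxicity.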

CD38, CD38 (gene 952) = experiment: BSK_SAg_CD38: BioMAP Diversity Plus: SAg Assay for CD38 Biomarker Activity (AID 2283087)
In short: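 CD38 quantified by ELISA (fluorescence) in a superantigen-activated endothelial cell–PBMC co-culture at 24 h post-dose. Activity fitted in both directions relative to DMSO; parallel SRB and Alamar Blue cytotoxicity read-outs.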

CD40, CD40 (gene 958) = experiment: BSK_SAg_CD40: BioMAP Diversity Plus: SAg Assay for CD40 Biomarker Activity (AID 2283088)
In short: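 HUVEC/PBMC co-culture, 24 h post-dose; CD40 by ELISA, fluorescence intensity; bidirectional fit vs DMSO negative control.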

CD69, CD69 (gene 969) = experiment: BSK_SAg_CD69: BioMAP Diversity Plus: SAg Assay for CD69 Biomarker Activity (AID 2283089);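 for AC50: cell surface CD69 protein quantified by ELISA with fluorescence detection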
In short: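 Primary human vascular co-culture (umbilical vein endothelium with peripheral blood mononuclear cells) exposed to test chemical for 24 h. CD69 levels quantified by fluorescence ELISA; DMSO served as negative control for bidirectional fitting.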

Measured: AC50

Tumor necrosis factor (Homo sapiens), sequence (P01375 whole entry, looked up): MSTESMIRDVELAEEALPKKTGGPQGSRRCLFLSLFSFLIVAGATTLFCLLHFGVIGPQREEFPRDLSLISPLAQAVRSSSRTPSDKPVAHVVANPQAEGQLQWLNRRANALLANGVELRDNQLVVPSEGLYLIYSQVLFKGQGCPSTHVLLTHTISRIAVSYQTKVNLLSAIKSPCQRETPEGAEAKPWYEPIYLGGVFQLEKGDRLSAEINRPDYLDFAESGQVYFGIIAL

FC(F)(F)C(F)(F)C(F)(F)C(F)(F)C(F)(F)CCI
inactive: all assays above

C=CC(F)(F)C(F)(F)C(F)(F)C(F)(F)C(F)(F)C(F)(F)C(F)(F)C(F)(F)C=C
inactive: all assays above

C=CC(F)(F)C(F)(F)C(F)(F)C(F)(F)C(F)(F)C(F)(F)C(F)(F)C(F)(F)F
inactive: all assays above

NC(=O)C(F)(F)C(F)(F)C(F)(F)C(F)(F)F
inactive: all assays above

C=C(C)C(=O)OCCC(F)(F)C(F)(F)C(F)(F)C(F)(F)C(F)(C(F)(F)F)C(F)(F)F
inactive: all assays above

FC(F)(F)C(F)(F)CNCC(F)(F)C(F)(F)F
inactive: [1] | [2] | [3] | [4] | [5] | [6] | [7] | CD38, CD38 (gene 952) | CD40, CD40 (gene 958) | CD69, CD69 (gene 969)
active: [4] 6.78 µM

O=C(O)C=C(C(F)(F)F)C(F)(F)F
active: [4] 8.27 µM | [7] 10.5 µM and 10.2 µM | CD40, CD40 (gene 958) 40.3 µM | CD69, CD69 (gene 969) 22.8 µM and 30 µM
inactive: [1] | [2] | [3] | [4] | [5] | [6] | CD38, CD38 (gene 952) | CD40, CD40 (gene 958)

O=S(=O)(OCCOC(F)(F)F)C(F)(F)F
inactive: all assays above

O=C(O)C(F)(OC(F)(F)C(F)(OC(F)(F)C(F)(OC(F)(F)C(F)(F)C(F)(F)F)C(F)(F)F)C(F)(F)F)C(F)(F)F (stereo not given)
inactive: all assays above

O=C(O)C(F)(F)C(F)(F)C(F)(F)C(F)(F)C(F)(F)C(F)(F)C(F)(F)C(F)(F)Cl
inactive: [1] | [2] | [4] | [5] | [6] | [7]
active: [4] 19.4 µM | [7] 30 µM | CD38, CD38 (gene 952) 50.4 µM and 30 µM | CD40, CD40 (gene 958) 38.2 µM and 45.9 µM | CD69, CD69 (gene 969) 30 µM and 45 µM

CO[Si](OC)(c1ccccc1)c1ccccc1
inactive: all assays above

OCC(F)(F)C(F)(F)C(F)(F)C(F)(F)C(F)(F)C(F)(F)F
active: CD38, CD38 (gene 952) 9.86 µM and 5.95 µM
inactive: all other assays above

O=C(O)C(F)(F)C(F)(F)C(F)(F)C(F)(F)F
inactive: [1] | [2] | [3] | [4] | [5] | [6] | [7] | CD38, CD38 (gene 952) | CD40, CD40 (gene 958) | CD69, CD69 (gene 969)
active: [4] 8.3 µM

O=C(O)C(F)(F)C(F)(F)C(F)F
inactive: all assays above

CS(C)(=O)=O
inactive: all assays above

O=C(O)C(F)(F)C(F)(F)C(F)(F)C(F)(F)C(F)(F)C(F)(F)C(F)(F)C(F)(F)C(F)(F)C(F)(F)C(F)(F)C(F)(F)C(F)(F)F
active: CD40, CD40 (gene 958) 0.869 µM
inactive: [1] | [2] | [3] | [4] | [5] | [6] | [7] | CD38, CD38 (gene 952) | CD40, CD40 (gene 958) | CD69, CD69 (gene 969)

COC(=O)CCC(F)(F)C(F)(F)C(F)(F)C(F)(F)F
inactive: all assays above

OCCCC(F)(F)C(F)(F)C(F)(F)C(F)(F)C(F)(F)C(F)(F)C(F)(F)F
active: [1] 46 µM | [2] 44.7 µM and 44.2 µM | [4] 46 µM and 47.8 µM | [5] 49.9 µM and 45.5 µM | [6] 48 µM and 25.8 µM | [7] 51.4 µM and 43.6 µM | CD38, CD38 (gene 952) 47.1 µM and 49.3 µM | CD40, CD40 (gene 958) 48 µM and 50.1 µM | CD69, CD69 (gene 969) 42.4 µM and 41.7 µM
inactive: [1] | [3]

CCCCC(CC)COP(=O)(O)OCC(CC)CCCC (stereo not given)
inactive: all assays above

C=CC(=O)OCC(F)(F)C(F)(F)C(F)(F)C(F)(F)COC(=O)C=C
inactive: [3]
active: [1] 20.2 µM and 21.2 µM | [2] 17.3 µM and 19.4 µM | [3] 8.08 µM | [4] 21.4 µM and 21.3 µM | [5] 36.4 µM and 34.8 µM | [6] 18.3 µM and 18.1 µM | [7] 16.6 µM and 16.4 µM | CD38, CD38 (gene 952) 17.6 µM and 20.6 µM | CD40, CD40 (gene 958) 13.1 µM and 15.1 µM | CD69, CD69 (gene 969) 14.5 µM and 17.3 µM

C=CC/C=C/C/C=C/C/C=C/C
active: [6] 628 nM
inactive: all other assays above

O=C(O)C(F)(F)C(F)(F)OC(F)(F)F
inactive: all assays above

O=C(O)C(F)(F)C(F)(F)C(F)(F)C(F)(F)C(F)(F)C(F)(F)C(F)(F)C(F)(F)C(F)(F)C(F)(F)C(F)(F)C(F)(F)F
active: [4] 20.4 µM and 21.6 µM | CD40, CD40 (gene 958) 21.1 µM and 16.7 µM
inactive: all other assays above

C=CC(=O)OCC(F)(F)C(F)(F)C(F)(F)C(F)(F)C(F)(F)C(F)(F)C(F)(F)F
inactive: all assays above

CCCCCCOC(=O)c1ccccc1O
inactive: [1] | [2] | [3] | [4] | [5] | CD38, CD38 (gene 952)
active: [2] 40.6 µM | [3] 39.8 µM | [5] 40.6 µM | [6] 37.3 µM and 39.6 µM | [7] 40.2 µM and 38.2 µM | CD38, CD38 (gene 952) 40.5 µM | CD40, CD40 (gene 958) 45.2 µM and 29.1 µM | CD69, CD69 (gene 969) 39.3 µM and 45.2 µM

O=S(=O)(OCC(F)F)C(F)(F)F
active: CD38, CD38 (gene 952) 0.22 µM
inactive: [1] | [2] | [3] | [4] | [5] | [6] | [7] | CD38, CD38 (gene 952) | CD40, CD40 (gene 958) | CD69, CD69 (gene 969)

O=C(O)C(F)(F)C(F)(F)F
inactive: all assays above

O=C(O)C(F)(F)C(F)(F)C(F)(F)C(F)(F)C(F)(F)C(F)(F)C(F)(F)C(F)(F)C(F)(F)C(F)F
inactive: [1] | [4] | [5] | [6]
active: [1] 54.9 µM | [2] 41.1 µM and 44.3 µM | [7] 52.5 µM and 46.9 µM | CD38, CD38 (gene 952) 48.3 µM and 46.3 µM | CD40, CD40 (gene 958) 41.9 µM and 44.6 µM | CD69, CD69 (gene 969) 37.6 µM and 47.3 µM

N=C(N)C(F)(F)C(F)(F)C(F)(F)C(F)(F)C(F)(F)C(F)(F)C(F)(F)F
active: [1] 38.2 µM | [2] 45.8 µM | [4] 47 µM | [6] 33100 nM | [7] 40.3 µM | CD38, CD38 (gene 952) 53.6 µM | CD40, CD40 (gene 958) 54.7 µM | CD69, CD69 (gene 969) 51 µM
inactive: [1] | [2] | [4] | [5] | [6] | [7] | CD38, CD38 (gene 952) | CD40, CD40 (gene 958) | CD69, CD69 (gene 969)

CCCCCCCOC(=O)c1ccccc1C(=O)OCCCCCCC
inactive: all assays above
